The results in this text go back to PubChem BioAssay (NCATS).

Experiment [1] can be described thus: Cytotoxicity counterscreen for inhibitors of SARS-CoV-2 cell entry (AID 1645845). Further: nearly all actives have a fitted effect of over 50% in size. The method, boiled down: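 48 h compound treatment (after 1 h preincubation), HEK293-ACE2 cells, 37 C/5% CO2; ATP luminescence endpoint; normalized to cell wells and media blanks.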
On the technique in general: Counterscreens check selectivity or assay interference.

Experiment [2] can be described thus: Confirmatory qHTS to identify inhibitors of SARS-CoV-2 cell entry (AID 1645844). Further: nearly all actives have a fitted effect of over 45% in size. A digest of the protocol:
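Luminescence from a luciferase reporter, read 48 hr after pseudotyped-particle addition, gives entry signal, normalised to spike-bearing PP wells and bald PP lacking fusion protein wells. Cells are Expi293F stably expressing human ACE2, compound-pretreated 1 hr.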
(In general: qHTS replaces the single test concentration by a dilution series.)

Experiment [3] is described as follows: Primary qHTS to identify inhibitors of SARS-CoV-2 cell entry (AID 1645846). Further: nearly all actives have a fitted effect of over 45% in size. As to conditions: activity change, negative = inhibition: at 57.1 µM (top of the series) unless noted. A digest of the protocol:
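HEK293 cells stably expressing human ACE2, pre-treated 1 h with compound, then infected with MLV particles pseudotyped with Wuhan-Hu-1 spike (C-terminal 19-aa truncation). Luciferase luminescence after 48 h at 37 °C, normalised to spike PP and bald PP.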

Inconclusive results are not listed. Entries that show only a call come without a potency. Active and inactive are the calls of the source. The call rests on the fitted dose curve.
Potency means the concentration at half of the fitted maximal effect.

For `CC(=O)OCC(=O)Nc1cc(C#N)cc(NC(=O)COC(C)=O)c1Cl`, in experiment [1], the Potency entry was “inactive”.

Consider `CCCCCC(=O)O[C@]1(C(C)=O)CC[C@H]2[C@@H]3CCC4=CC(=O)CC[C@]4(C)[C@H]3CC[C@@]21C`, for which, in experiment [2], the Potency was 24.1 µM (active).

In the case of `Oc1ccc(Cl)cc1Cc1cc(Cl)ccc1O`, the Potency in experiment [2] is 0.0152 µM (active).

As for `CCN(CCCc1ccccc1)CCCc1ccccc1`, in experiment [1], the Potency result is “inactive”.

With `O=C(O)[C@H](O)[C@@H](O)[C@H](O[C@@H]1O[C@H](CO)[C@H](O)[C@H](O)[C@H]1O)[C@H](O)CO`, the Potency result in experiment [1] was “inactive”.

Turning to `CN(C)CCN(Cc1ccccc1)c1ccccn1`, the Potency entry in experiment [1] is “inactive”.

With `CN(C)CCOC(c1ccccc1)c1ccc(Br)cc1` (stereo not drawn), in experiment [2], the Potency is 2.41 µM (active). In experiment [1], the Potency entry was “inactive”. For the same compound, in experiment [3], the activity change, negative = inhibition was -67.2%.

As for `CN(C)CCCN1c2ccccc2Sc2ccccc21`, the Potency in experiment [2] is 27.1 µM (active); in experiment [3], 14.1 µM (active). The Potency entry in experiment [1] was “inactive”.

For `COC(=O)C1=C(C)NC(C)=C(C(=O)OC(C)(C)CN(C)CCC(c2ccccc2)c2ccccc2)C1c1cccc([N+](=O)[O-])c1` (stereo not drawn), the Potency in experiment [2] was 6.07 µM (active).

`CCCSS/C(CCO)=C(\C)N(C=O)Cc1cnc(C)nc1N`: the Potency entry in experiment [2] and in experiment [1] was “inactive” each time. Also, the activity change, negative = inhibition in experiment [3] is -57.5%.

On to `Nc1c(NC/C=C\COc2cc(CN3CCCCC3)ccn2)c(=O)c1=O`, for which, in experiment [1], the Potency result is “inactive”.

As to `CCCOc1ccc2nc(NC(=O)OC)[nH]c2c1`, the Potency in experiment [2] is 0.764 µM (active). The Potency entry in experiment [1] is “inactive”.

For the compound `CCCCCCCCCCCCCCCC[n+]1ccccc1`, in experiment [1], the Potency is 11.2 µM (active).

As for `NC1=NCC2c3ccccc3Cc3ccccc3N12` (stereo not drawn), in experiment [1], the Potency result was “inactive”.

In the case of `CC(=O)CCC(=O)O`, the Potency result in experiment [1] is “inactive”.

For `C#C[C@]1(O)CC[C@H]2[C@@H]3CCc4cc(O)ccc4[C@H]3CC[C@@]21C`, in experiment [1], the Potency result is “inactive”.

As for `N[C@@H](Cc1c[nH]c2ccc(O)cc12)C(=O)O`, the Potency entry in experiment [1] was “inactive”.

Take `Cc1c(-c2ccccc2)oc2c(C(=O)OCCN3CCCCC3)cccc2c1=O`: the Potency result in experiment [1] is “inactive”.

Regarding `CN(C)CCCOc1nn(Cc2ccccc2)c2ccccc12`, the Potency entry in experiment [1] was “inactive”.

For the compound `CN1CCC(=C2c3ccccc3CCc3cccnc32)CC1`, in experiment [1], the Potency entry was “inactive”.

`O=c1[nH]c(=O)c2[nH]c(=O)[nH]c2[nH]1`: in experiment [1], the outcome was “inactive [at 11.3 µM]”.

Take `CCC(=O)O[C@]1(C(=O)COC)[C@@H](C)C[C@H]2[C@@H]3CCC4=CC(=O)C=C[C@]4(C)C3(F)[C@@H](O)C[C@@]21C` (stereo partly drawn): in experiment [1], the Potency entry was “inactive”.

For the compound `CCN(CC)CCOCCOC(=O)C1(c2ccccc2)CCCC1`, the Potency entry in experiment [1] is “inactive”.

Take `C=C1C(=C/C=C2\CCC[C@]3(C)[C@@H]([C@H](C)/C=C/[C@@H](O)C4CC4)CC[C@@H]23)C[C@@H](O)C[C@@H]1O`: the Potency result in experiment [1] is “inactive”.

With `C=CCOc1cc(Cl)ccc1C(=O)NCCN(CC)CC`, the Potency result in experiment [1] was “inactive”.

Take `CCC(=O)c1ccc2c(c1)N(CCCN(C)C)c1ccccc1S2`: the Potency result in experiment [1] is “inactive”.

For `CCN(CC)CCOc1ccccc1C(=O)CCc1ccccc1`, the Potency entry in experiment [1] is “inactive”.

Consider `C=CCOc1ccccc1OCC(O)CNC(C)C` (stereo not drawn), for which the Potency entry in experiment [1] was “inactive”.

As to `OC(CCN1CCCCC1)(c1ccccc1)c1ccccc1`, in experiment [1], the Potency entry was “inactive”.

As to `CCCCOc1ccc(CC(=O)NO)cc1`, in experiment [1], the Potency result was “inactive”.

Consider `CN1C[C@H](C(=O)N[C@]2(C)O[C@@]3(O)[C@@H]4CCCN4C(=O)[C@H](Cc4ccccc4)N3C2=O)C[C@@H]2c3cccc4[nH]cc(c34)C[C@H]21`, for which the Potency result in experiment [1] was “inactive”.

For the compound `N[C@H](C(=O)O)[C@@H](O)c1ccc(O)c(O)c1`, the Potency result in experiment [1] was “inactive”.

`CC(=O)OCC(=O)NCCCOc1cccc(CN2CCCCC2)c1`: the Potency result in experiment [1] was “inactive”.

Regarding `COC(=O)Nc1nc2ccc(S(=O)c3ccccc3)cc2[nH]1` (stereo not drawn), the Potency entry in experiment [1] is “inactive”.

Regarding `CC(C)(C)c1ccc(C(O)CCCN2CCC(C(O)(c3ccccc3)c3ccccc3)CC2)cc1` (stereo not drawn), the Potency entry in experiment [1] was “inactive”.

`COc1cc(C(=O)OCCCN2CCCN(CCCOC(=O)c3cc(OC)c(OC)c(OC)c3)CC2)cc(OC)c1OC`: the Potency entry in experiment [1] was “inactive”.

Take `CC(C)C(=O)OCc1cccc(OC(=O)[C@@H]2N3C(=O)[C@@H](NC(=O)Cc4ccccc4)[C@H]3SC2(C)C)c1`: the Potency result in experiment [1] was “inactive”.

`O=C(O)c1ccccc1Nc1cc(Cl)ccc1C(=O)O`: the Potency entry in experiment [1] was “inactive”.

With `COc1cc(O)c(C(=O)c2ccccc2)cc1S(=O)(=O)O`, in experiment [1], the Potency result is “inactive”.

As to `CCCCN1CCCC[C@H]1C(=O)Nc1c(C)cccc1C`, the Potency result in experiment [1] was “inactive”.

Consider `Cc1cc2nc3ccc(=[N+](C)C)cc-3sc2cc1N`, for which the Potency in experiment [1] is 22.4 µM (active).

Take `CC(C(O)c1ccccc1)N(C)CCOC(c1ccccc1)c1ccccc1` (stereo not drawn): the Potency entry in experiment [1] was “inactive”.

Take `CCN(CC)CCOC(=O)C(Cc1cccc2ccccc12)CC1CCCO1` (stereo not drawn): in experiment [1], the Potency entry was “inactive”.

In the case of `O=C1C(CCS(=O)c2ccccc2)C(=O)N(c2ccccc2)N1c1ccccc1` (stereo not drawn), the Potency entry in experiment [1] was “inactive”.

With `CC(C)(C)c1ccc(C(=O)CCCN2CCC(OC(c3ccccc3)c3ccccc3)CC2)cc1`, in experiment [1], the Potency result was “inactive”.

On to `CN(C)CCN1C(=O)c2ccccc2N(C)c2ccccc21`, for which, in experiment [1], the Potency result is “inactive”.

Take `Cc1cccc(CN2CCN(C(c3ccccc3)c3ccc(Cl)cc3)CC2)c1` (stereo not drawn): the Potency result in experiment [1] is “inactive”.

As for `C=C1c2cccc(O)c2C(O)=C2C(=O)[C@]3(O)C(O)=C(C(N)=O)C(=O)[C@@H](N(C)C)[C@@H]3[C@@H](O)[C@H]12`, the Potency result in experiment [1] was “inactive”.

Consider `COC(=O)Nc1nc2ccc(Sc3ccccc3)cc2[nH]1`, for which, in experiment [1], the Potency result was “inactive”.

On to `CC1(C)CCC(C)(C)c2cc(NC(=O)c3ccc(C(=O)O)cc3)ccc21`, for which the Potency entry in experiment [1] was “inactive”.

`CCCS(=O)c1ccc2nc(NC(=O)OC)[nH]c2c1` (stereo not drawn): the Potency entry in experiment [1] is “inactive”.

`CO[C@]1(NC(=O)CSC(F)F)C(=O)N2C(C(=O)O)=C(CSc3nnnn3CCO)CO[C@H]21`: the Potency entry in experiment [1] and in experiment [3] was “inactive” in each case.

As for `N[C@@H](CSCCCO)C(=O)O`, the Potency result in experiment [1] and in experiment [3] was “inactive” throughout.

Regarding `CCOC(=O)c1ccc(NC(=O)CN2CCCCC2)cc1`, in experiment [1], the Potency result was “inactive”. Also, the activity change, negative = inhibition in experiment [3] was -7.85%.

`CC(C)N=C(N)/N=C(\N)Nc1ccc(Cl)cc1`: the Potency result in experiment [1] and in experiment [3] was “inactive” throughout.

Turning to `Cc1ccc(C(=O)Nc2ccc(S(=O)(=O)O)c3cc(S(=O)(=O)O)cc(S(=O)(=O)O)c23)cc1NC(=O)c1cccc(NC(=O)Nc2cccc(C(=O)Nc3cc(C(=O)Nc4ccc(S(=O)(=O)O)c5cc(S(=O)(=O)O)cc(S(=O)(=O)O)c45)ccc3C)c2)c1`, the Potency result in experiment [1] is “inactive”. For the same compound, in experiment [3], the activity change, negative = inhibition was -17.2% [at 27.1 µM].
